What is called inhibition is the change of the read-out against control, counted positive when it falls.

In all, about 340,000 compounds went through this assay and about 2,100 (0.62%) were called active. The list is a sample of the results. Entries with a potency or affinity are not part of this list. Values without a mark were called inactive.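 The calls were made as follows: active = first-screen hits whose inhibition reached a set limit at any dose in the follow-up dose series; inconclusive = inhibition above the set first-screen limit but never retested; inactive = the rest.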

Among the data in PubChem BioAssay AID624330 (Southern Research Specialized Biocontainment Screening …, 2012) are inhibition values, retold here.

For the assay, the target named is Rac GTPase-activating protein 1 (Homo sapiens) (UniProt Q9H0H5). The assay can be described thus: MgcRacGAP GTPase-activating activity inhibitors, confirmation, biochemical, ADP Hunter fluorescence, primary and confirmatory (AID 624330).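 Also: fluorescence reports GDP produced by GAP-driven GTP hydrolysis.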 The note with it: MgcRacGAP-stimulated Rac1 GTP hydrolysis, at 30 µM, stronger effect = higher value, GST-tagged Rac1 F28L mutant substrate.
Rac GTPase-activating protein 1 (Homo sapiens), sequence (Q9H0H5 whole entry, looked up): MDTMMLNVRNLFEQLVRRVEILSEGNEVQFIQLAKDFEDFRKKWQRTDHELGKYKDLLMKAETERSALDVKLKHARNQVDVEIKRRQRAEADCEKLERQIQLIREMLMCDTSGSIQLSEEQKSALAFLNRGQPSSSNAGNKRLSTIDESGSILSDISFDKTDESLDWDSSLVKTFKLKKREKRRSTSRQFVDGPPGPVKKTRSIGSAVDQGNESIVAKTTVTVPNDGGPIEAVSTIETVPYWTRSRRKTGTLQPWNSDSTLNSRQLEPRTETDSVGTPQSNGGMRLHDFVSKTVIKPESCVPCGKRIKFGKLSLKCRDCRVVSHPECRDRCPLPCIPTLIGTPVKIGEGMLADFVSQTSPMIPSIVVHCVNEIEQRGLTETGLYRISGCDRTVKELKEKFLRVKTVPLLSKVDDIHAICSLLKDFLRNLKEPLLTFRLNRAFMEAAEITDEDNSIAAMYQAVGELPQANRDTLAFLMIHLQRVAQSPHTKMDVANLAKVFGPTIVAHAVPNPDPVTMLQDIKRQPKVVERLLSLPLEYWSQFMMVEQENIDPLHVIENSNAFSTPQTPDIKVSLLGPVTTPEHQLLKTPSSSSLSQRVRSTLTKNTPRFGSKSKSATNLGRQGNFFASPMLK
In the case of `O=C(Nc1ccc(N2CCOCC2)cc1)c1ccc(Cl)c(S(=O)(=O)N2CCCCC2)c1`, the inhibition is 0.26%.

For `CC1CC(=O)C2=C(C1)Nc1nc3ccccc3n1C2c1cccnc1` (centres undefined), the inhibition was 6.35%. Take `O=C(COc1cccc2cccnc12)Nc1cccc(S(=O)(=O)N2CCCC2)c1`: the inhibition is 7.88%. Regarding `CCCCCCc1ccc(N2C[C@H](Cc3ccccc3)[C@@H](CC(=O)Nc3ccccc3)C2=O)cc1`, the inhibition was 3.37%. Consider `COc1cc(OC)c(N(C)C(=O)c2cn(C)c(=O)c3cc(OC)c(OC)cc23)cc1Cl`, for which the inhibition is 9.25%. As for `COC(=O)c1ccc(CNC(=O)C2CCC(=O)N(CCN3CCOCC3)C2)cc1` (centres undefined), the figure is 6.54%. As for `CCOC(=O)N1CCC(Nc2c([N+](=O)[O-])cc(C(=O)O)cc2[N+](=O)[O-])CC1`, the inhibition is 9.55%. For `Cc1ccc(NC(=O)COC(=O)COc2cccc3c2OC(C)(C)C3)cc1S(=O)(=O)N1CCOCC1` the value was 5.48%; for `CC1=C(C(=O)N(C)C)CC(CC(=O)NCCN2CCOCC2)C(=O)N1CCC1=CCCCC1` (centres undefined), 19.4%. In the case of `O=C1/C(=C\c2ccccc2)CCC/C1=C/c1ccccc1`, the inhibition is -6.55%. `COc1ccc(OC(=O)N2C/C(=C/c3ccccc3)C(=O)/C(=C\c3ccccc3)C2)cc1`: the inhibition was -4.51%.

As to `CCOC(=O)C1(C)C=C(Nc2ccc(NC(C)=O)cc2)C(=O)N1c1ccc(NC(C)=O)cc1` (centres undefined), the inhibition is 4.87%. Consider `CCOC(=O)C1(C)C=C(Nc2ccc(C)cc2)C(=O)N1c1ccc(C)cc1` (centres undefined), for which the inhibition is 1.9%. As for `CC(C)N1C(=O)c2ccccc2C1C(=O)NCCc1ccccc1` (centres undefined), the inhibition was 3.65%. In the case of `COCC(=O)N(Cc1cc2cccc(C)c2[nH]c1=O)c1ccccc1`, the inhibition is 2.29%. As to `CCOc1ccc(OCCC(=O)OCC(=O)c2c(N)n(CC(C)C)c(=O)n(C)c2=O)cc1`, the inhibition was 15%. With `O=C(O)C1Nc2c(Cl)cc(Cl)c(Cl)c2C2C=CCC12` (centres undefined), the inhibition is 17.2%. For `Cc1cc(C)c2c(c1)NC(c1cc3c(cc1Br)OCO3)C1CC=CC21` (centres undefined), the inhibition was -0.13%. As for `CC1Cc2cc(S(=O)(=O)N3CCC(C(=O)N(C)Cc4ccccc4)CC3)ccc2N1C(=O)C1CC1` (centres undefined), the figure is 8.31%. Consider `Fc1ccc(-n2cc(CNCCc3ccncc3)c(-c3ccccc3Cl)n2)cc1`, for which the inhibition was 1.7%.

Turning to `CCOc1ccc(OCC(=O)Nc2cc(Cl)ccc2-n2cncn2)cc1`, the inhibition is 20.4%. As for `CCN(C(=O)COC(=O)CCCc1c[nH]c2ccccc12)c1c(N)n(Cc2ccccc2)c(=O)[nH]c1=O`, the inhibition is -4.19%. Turning to `Cc1ccc2oc(=O)c(/C=C(\O)c3ccco3)nc2c1`, the inhibition was 18.2%. As for `Cc1ccc2oc(=O)c(/C=C(\O)c3cccs3)nc2c1`, the figure is 15.8%; as for `O=c1oc2ccc(Cl)cc2nc1/C=C(\O)c1cccs1`, 19.2%. Regarding `O=c1oc2ccc(Cl)cc2nc1/C=C(\O)c1ccco1`, the inhibition was 25%. For `CN(CCO)c1cc(NCCCN2CCC(Cc3ccccc3)CC2)c2nonc2c1[N+](=O)[O-]`, the inhibition is 4.68%.

As for `Cc1ccc(C(=O)Nc2ccncc2)cc1[N+](=O)[O-]`, the inhibition is 10.1%.

For the molecule `Cc1ccc(NC(=O)c2ccc(-n3cccn3)c([N+](=O)[O-])c2)cc1`, the inhibition was 6.01%.

Regarding `O=C(Nc1ccncc1)c1ccc(Cl)c(Cl)c1`, the inhibition is 4.24%. For `O=C(Nc1ccc(NC(=O)c2ccc(Cl)cc2Cl)cc1)c1ccc2c(c1)OCO2`, the inhibition is 5.16%. As to `COc1ccc(N(C(=O)/C=C/c2ccccc2)C2=CC3CCC(C2)N3C)cc1` (centres undefined), the inhibition is 1.64%.

In the case of `COc1cc2[nH]c(C(=O)N3CCC(Cc4ccccc4)CC3)cc2c(OC)c1OC`, the inhibition was 4.96%. In the case of `Cc1ccc(-n2nc(C)c3c2OC(N)=C(C#N)C3c2ccc(F)cc2)cc1` (centres undefined), the inhibition is 6.17%. For `Cc1c(C(=O)N/N=C/c2cccs2)nc2ccccn12` the value was 4.8%; for `Cc1ccc(C(=O)Nc2ccc(O)cc2C(=O)O)cc1`, 14.9%; for `CCN1C(=O)c2ccc(C(=O)Nc3c(C)cc(C)cc3C)cc2C1=O`, -2.89%.

Regarding `CC(C)CN1C(=O)c2ccc(C(=O)Nc3ccc(O)cc3C(=O)O)cc2C1=O`, the inhibition is 15.1%. With `CC(C)(C)N1C(=O)c2ccc(C(=O)Nc3cc(C(=O)O)cc(C(=O)O)c3)cc2C1=O`, the inhibition is 13.1%. For `CC(C)(C)N1C(=O)c2ccc(C(=O)Nc3ccc(C(=O)O)cc3)cc2C1=O` the value was 1.96%; for `Cc1cc(N)ccc1NC(=O)c1ccccc1`, 6.01%; for `Cc1ccc(N2C(=O)c3ccc(C(=O)N4CCOCC4)cc3C2=O)cc1C`, -11.3%. With `O=C(COC(=O)c1ccc(O)cc1O)c1ccc(Cl)cc1`, the inhibition was 2.91%.

As for `CCCOP(=O)(c1ccc(N(C)C)cc1)C(O)c1ccccc1OC` (centres undefined), the inhibition is 4.57%.

For the molecule `Nc1ccc2c(c1)C(=O)c1ccccc1-2`, the inhibition was 18.2%.

As for `Nc1ccc2c(c1)C(=O)c1cc(Cl)c(Cl)cc1-2`, the inhibition is 7.4%. Take `Nc1ccc2c(c1)C(=O)c1ccc(N)cc1-2`: the inhibition is 22.8%. Consider `Nc1cc2c(cc1Cl)-c1ccc(Cl)cc1C2=O`, for which the inhibition is 3.85%.

Regarding `CCOC(=O)C1CCN(CCC(=O)Nc2ccccc2)CC1`, the inhibition was 12.6%. Consider `Cc1cccc(NC(=S)NCc2cccs2)c1`, for which the inhibition was 9.05%.

With `COc1cc(C(=O)N[C@@H](Cc2c[nH]c3ccccc23)C(=O)O)cc(OC)c1OC`, the inhibition was 1.53%. For `O=C(/C=C/c1ccc(F)cc1)NC(Cc1c[nH]c2ccccc12)C(=O)O` (centres undefined) the value was -4.83%.

With `Cc1nn(-c2ccccc2)c(NC(=O)c2cccs2)c(-c2ccccc2)c1=O`, the inhibition was 0.27%. In the case of `Cc1cccc(NC(=O)N2CCCCCC2)c1`, the inhibition was 4.32%. Turning to `CCc1cc2c(SCc3ccc(C(=O)OC)o3)ncnc2s1`, the inhibition was 7.63%. On to `COc1cccc(/C=C2\SC(=S)N(NC(=O)c3ccncc3)C2=O)c1`, for which the inhibition was 15.5%.

On to `CC(=O)NN1C(=O)/C(=C\c2ccc(C)cc2)SC1=S`, for which the inhibition was 9.68%.

For the molecule `O=C1/C(=C\c2ccc(O)cc2)SC(=S)N1Cc1ccccc1`, the inhibition was 10.6%. For `CCOc1cc(/C=C2\SC(=S)N(Nc3ccccc3)C2=O)ccc1O` the value was 11.1%; for `COc1cc(/C=C2\SC(=S)N(Nc3ccccc3)C2=O)cc(OC)c1OC`, 11.2%; for `O=C(NN1C(=O)/C(=C/c2cccs2)SC1=S)c1ccncc1`, 8.88%. As for `O=C1/C(=C\c2ccc(O)cc2)SC(=S)N1c1cccnc1`, the figure is 2.66%; as for `CC(=O)NN1C(=O)/C(=C\c2ccc(Cl)cc2)SC1=S`, 7.77%. For `N/C(=N\OC(=O)Cc1ccc(-c2ccccc2)cc1)c1cccnc1` the value was 5.49%; for `CCNC(=S)N1C2CCC1CC(NC(=O)NC1CCCCC1)C2` (centres undefined), 1.32%; for `c1ccc(-n2ncc3c(N4CCN(CCOc5cccc6ccccc56)CC4)ncnc32)cc1`, -0.49%. As for `CCCCOC(=O)c1cc(Cl)c(O)c(OC)c1`, the inhibition is 13.4%. With `CC(NC(=O)c1ccc(F)cc1)c1ccc(F)cc1` (centres undefined), the inhibition is 4.7%. `O=C(Nc1ccccc1)C(Cc1ccccc1)c1ccccc1` (centres undefined): the inhibition was -2.68%. As to `CCOc1ccc(N2CC(C(=O)Nc3cc(OCC)c(N4CCOCC4)cc3OCC)CC2=O)cc1` (centres undefined), the inhibition was 2.59%. For the molecule `CCN1CCN(C(=O)C2(NC(=O)Nc3ccccc3Cl)CCCCC2)CC1`, the inhibition is 2.74%. Turning to `O=c1ccc(-c2ccccc2)no1`, the inhibition is 1.17%. In the case of `Cc1ccc(S(=O)(=O)CCC(=O)OCC(=O)Nc2cc(F)ccc2C)cc1`, the inhibition is 1.06%. As for `CCOC(=O)CC1C(=O)NCCN1S(=O)(=O)c1cccc(C(F)(F)F)c1` (centres undefined), the figure is 7.16%; as for `O=C(Nc1ncnc2sc3c(c12)CCCC3)c1ccncc1`, -0.48%. Consider `O=C(O)c1ccc(/C=C2\SC(=S)N(NC(=O)c3ccccc3)C2=O)cc1`, for which the inhibition is 8.51%. As for `COc1cc(/C=C2\SC(=S)N(NC(=O)c3ccccc3OC)C2=O)ccc1O`, the inhibition is 8.13%. Take `O=C(CCCN1C(=O)/C(=C\c2ccccc2)SC1=S)Nc1ccc(O)cc1C(=O)O`: the inhibition is 12.8%.

Consider `Cc1ccc(/C=C2\SC(=S)N(CCC(=O)NNC(=O)c3ccc(O)cc3)C2=O)cc1`, for which the inhibition is 6.6%.

In the case of `O=C(NN1C(=O)/C(=C/c2ccc(O)cc2)SC1=S)c1cccc(O)c1`, the inhibition is 30.8%. With `O=C(NN1C(=O)/C(=C/c2cccc(O)c2)SC1=S)c1ccccc1O`, the inhibition was 5.04%.

Turning to `CCOC(=O)CSc1nc2cc(S(=O)(=O)Nc3ccccc3OC)ccc2o1`, the inhibition is 5.81%. With `Clc1cccc(CSc2ncnc3c2ncn3C2CCCCO2)c1` (centres undefined), the inhibition was 2.71%. As to `NS(=O)(=O)c1ccc(CCNC(=O)CN2CCN(Cc3cccc4ccccc34)CC2)cc1`, the inhibition is 3.28%. For `O=C1NC(=S)S/C1=C\c1cccc([N+](=O)[O-])c1` the value was 11.9%; for `O=C(O)/C=C/c1ccc([N+](=O)[O-])o1`, 12.4%.

With `Cc1cc2[nH]c3ccccc3c2cn1`, the inhibition is 17%. `COC(=O)c1c(NC(=O)C2CCCCC2)sc2c1CCN(C(C)C)C2`: the inhibition was 8.85%. Consider `COc1cccc(OCC(O)CN2CCOCC2)c1` (centres undefined), for which the inhibition is 6.97%. For `CC(=O)N1CCN(CC(O)COc2ccc(OCc3ccccc3)cc2)CC1` (centres undefined), the inhibition is 3.99%. Consider `CCOC(=O)N1CCN(CC(O)COc2c(C)cc(C)cc2C)CC1` (centres undefined), for which the inhibition was 3.3%. Take `O=C(c1ccccc1)N1CCN(CC(O)COc2ccc(Br)cc2)CC1` (centres undefined): the inhibition was 1.08%. As for `CCN1CCN(CC(O)COc2cccc(OC)c2)CC1` (centres undefined), the inhibition was 8.83%. As to `Cc1cccc(C)c1OCC(O)CN1CCN(C(=O)c2ccccc2)CC1` (centres undefined), the inhibition was -23.8%.
